The results in this text go back to PubChem BioAssay.

Active and inactive are the calls of the source. Unless noted, no rule for the calls is given here.

The nature of assay [1]: compounds binding Alexa647 anti-His antibody – biochemical, small-molecule microarray, 635 nm fluorescence, artefact control for SMM control protein annotation, primary screen (AID 1128).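 Also: score merges feature fluorescence with signal-to-noise for each printed compound spot.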 As to conditions: higher = more signal.
In assay [2] the test system is Human papillomavirus type 1a E7 protein (residues 1-88). Put plainly: HPV1a E7 small-molecule binders, primary screen, biochemical, small-molecule microarray, residues 1-88, 635 nm (AID 1129). As to conditions: small-molecule microarray binding, fluorescence 635 nm; higher = more signal.
For assay [3], the target named is Focal adhesion kinase 1 (Homo sapiens) (UniProt Q05397). Put plainly: PTK2 protein binding on printed compound slides – biochemical, small-molecule microarray, 635/667 nm fluorescence, BSA, DTT, primary screen (AID 1130).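 Also: composite of spot emission at 667 nm and signal to noise over triplicate slides.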 As to conditions: 635 nm fluorescence, higher = more signal.
Assay [4] concerns Fibrinogen (Alexa647-labelled). The assay is described as follows: Alexa647-fibrinogen binding to printed small molecules – biochemical, small-molecule microarray, 635/667 nm fluorescence, artefact control for SMM control-protein annotation, profiling panel (AID 1131).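 Also: z-score merges 667 nm fluorescence with per-spot signal-to-noise over triplicate slides.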 As to conditions: fibrinogen-A647 binding fluorescence, higher = more signal.
Assay [5] deals with Follistatin (Homo sapiens) (UniProt P19883). Put plainly: FST protein binding to printed compounds – biochemical, small-molecule microarray, 635/667 nm fluorescence, primary screen (AID 1132). Particulars: 635 nm fluorescence, higher = more signal.
The target in assay [6] is Fibroblast growth factor 2 (Homo sapiens) (UniProt P09038). The assay is described as follows: basic fibroblast growth factor binding to printed compounds – biochemical, small-molecule microarray, 635/667 nm fluorescence, primary screen (AID 1133). As to conditions: FGF2, fluorescence 635/667, higher = more signal.
Assay [7] can be described thus: JC-1 mitochondrial potential readout, lung cancer cells – cell-based, A549, JC-1 fluorescence, basal, 24 h, 100 nL, profiling panel (AID 1138).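 Also: A549 lung adenocarcinoma cells under basal conditions with no added stimulus; test concentration not given here.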 As to conditions: higher = more signal.
Another assay concerns Lefty1. Put plainly: Lefty1 protein binding to printed compounds – biochemical, small-molecule microarray, 635/667 nm fluorescence, primary screen (AID 1139). As to conditions: fluorescence 635/667, higher = more signal.
Assay [8] has as its system wheat germ agglutinin (Triticum aestivum), Alexa647-labelled. The assay is described as follows: Alexa647-WGA lectin binding to printed small molecules – biochemical, small-molecule microarray, 635/667 nm fluorescence, artefact control for SMM control-protein annotation, profiling panel (AID 1140).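 Also: score merges 667 nm feature emission with signal to noise over triplicate slides.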 As to conditions: WGA-A647 binding, 635 nm fluorescence, higher = more signal.

The target in assay [9] is Luciferin 4-monooxygenase (Photinus pyralis) (UniProt P08659). Put plainly: inhibition of purified Photinus pyralis luciferase – biochemical, luminescence, purified enzyme, 2006 set, primary screen (AID 1141).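 Also: cell-free assay with purified firefly luciferase at 100 ng per well in PBS; test concentration not given here.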 As to conditions: purified firefly luciferase, SteadyGlo luminescence, 30 min; higher = more signal, called active from +8 up or from −8 down.
Assay [10] deals with Wnt5a (protein binding on small-molecule microarray). Put plainly: small molecules binding Wnt5a protein – biophysical, small-molecule microarray, 635/667 nm fluorescence, primary screen (AID 1142).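 Also: fluorescence read at 667 nm with signal to noise per printed feature.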 As to conditions: 635 nm fluorescence, higher = more signal.
Assay [11] in a line: ATP-based viability of Huh7 replicon cells – cell-based, CellTiter-Glo luminescence, basal, 48 h, cytotoxicity control for HCV replication inhibitor project, primary screen (AID 1143).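 Also: Huh7 hepatoma cells carrying a hepatitis C replication reporter with no stimulus; test concentration not given here.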 Particulars: higher = more signal, called active from +8 up or from −8 down.
A short description of assay [12]: Pseudomonas biofilm growth suppression – PAO1 strain, BacTiter-Glo luminescence, LB-PBS, primary screen (AID 1144). Particulars: P. aeruginosa PAO1 biofilm, 12 h, higher = more signal.
Assay [13] is described as follows: basal CRE-LacZ reporter activity in PC12 – cell-based, unstimulated, primary screen (AID 1145). Particulars: no forskolin, luminescence, 4.5 h, higher = more signal, called active from +8 up or from −8 down.
The nature of assay [14]: forskolin-driven CRE-LacZ activity in PC12 – cell-based, CRE-LacZ reporter, forskolin-stimulated, primary screen (AID 1146).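 Also: PC12 cells with 6xCRE LacZ reporter stimulated by forskolin 10 µM; beta-galactosidase reporter signal reflecting CREB driven transcription.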 Particulars: luminescence, 4.5 h, higher = more signal, called active from +8 up or from −8 down.
Assay [15] concerns the target Streptavidin (Streptomyces avidinii) (UniProt P22629). The assay is described as follows: compounds binding control protein streptavidin – biophysical, small-molecule microarray, 635/667 nm fluorescence, artefact control for SMM compound annotation, primary screen (AID 1147).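 Also: signal reflects streptavidin binding to arrayed compounds as a control protein.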 Particulars: higher = more signal.
Assay [16] is described as follows: probe aInhba binding on compound microarray – biochemical, small-molecule microarray, 635/667 nm fluorescence, primary screen (AID 1148).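 Also: score merges 667nm spot fluorescence with signal-to-noise for antibody binding to printed compounds.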 Particulars: higher = more signal.
The target in assay [17] is Torsin-1A (Homo sapiens) (UniProt O14656). The assay is described as follows: TOR1A wild-type binding on microarray – cell lysate, small-molecule microarray, lysate, 635/667 nm, primary screen (AID 1149). As to conditions: COS7 hTOR1A-WT lysate, 635 nm fluorescence, higher = more signal.
Assay [18] shares this target. Put plainly: torsin A mutant lysate binding on microarrays – cell lysate, small-molecule microarray, COS7 lysate, 635/667 nm fluorescence, primary screen (AID 1150).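 Also: score pools 667 nm emission and signal to noise measuring lysate protein binding.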 As to conditions: COS7 hTOR1A mutant lysate, 635 nm fluorescence, higher = more signal.
The test system of assay [19] is Sonic hedgehog protein (Shh). The assay is described as follows: Sonic hedgehog microarray binding compounds – biochemical, small-molecule microarray, 635/667 nm fluorescence, primary screen (AID 1151).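 Also: Shh protein binding to compounds spotted on small-molecule microarray slides; score combines spot fluorescence intensity with signal-to-noise across triplicate slides.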 As to conditions: 635 nm fluorescence, higher = more signal.

Sequence of Torsin-1A (Homo sapiens) (O14656 whole entry, looked up): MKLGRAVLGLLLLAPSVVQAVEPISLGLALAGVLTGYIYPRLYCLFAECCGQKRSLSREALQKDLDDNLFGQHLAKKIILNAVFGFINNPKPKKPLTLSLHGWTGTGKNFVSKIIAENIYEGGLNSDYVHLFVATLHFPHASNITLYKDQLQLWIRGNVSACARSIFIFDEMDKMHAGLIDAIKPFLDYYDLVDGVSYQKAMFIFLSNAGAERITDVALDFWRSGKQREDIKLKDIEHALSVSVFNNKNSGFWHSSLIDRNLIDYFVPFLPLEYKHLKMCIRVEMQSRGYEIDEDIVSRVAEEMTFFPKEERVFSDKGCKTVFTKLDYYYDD
Sequence of Luciferin 4-monooxygenase (Photinus pyralis) (P08659 whole entry, looked up): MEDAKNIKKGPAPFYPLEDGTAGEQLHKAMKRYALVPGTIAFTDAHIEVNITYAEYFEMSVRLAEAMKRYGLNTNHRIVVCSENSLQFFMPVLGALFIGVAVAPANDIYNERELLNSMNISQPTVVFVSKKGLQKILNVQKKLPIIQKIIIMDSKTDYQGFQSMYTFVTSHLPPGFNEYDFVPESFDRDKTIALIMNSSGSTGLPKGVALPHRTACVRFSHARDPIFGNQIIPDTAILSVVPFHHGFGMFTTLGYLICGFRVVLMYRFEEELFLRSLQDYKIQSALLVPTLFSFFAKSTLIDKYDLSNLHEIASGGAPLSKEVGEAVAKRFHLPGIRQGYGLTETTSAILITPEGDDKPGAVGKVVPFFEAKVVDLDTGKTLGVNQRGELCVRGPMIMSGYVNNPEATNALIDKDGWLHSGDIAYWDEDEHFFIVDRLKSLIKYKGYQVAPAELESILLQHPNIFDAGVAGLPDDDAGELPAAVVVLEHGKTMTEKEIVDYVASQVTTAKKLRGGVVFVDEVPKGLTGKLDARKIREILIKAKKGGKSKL
Sequence of Follistatin (Homo sapiens) (P19883 whole entry, looked up): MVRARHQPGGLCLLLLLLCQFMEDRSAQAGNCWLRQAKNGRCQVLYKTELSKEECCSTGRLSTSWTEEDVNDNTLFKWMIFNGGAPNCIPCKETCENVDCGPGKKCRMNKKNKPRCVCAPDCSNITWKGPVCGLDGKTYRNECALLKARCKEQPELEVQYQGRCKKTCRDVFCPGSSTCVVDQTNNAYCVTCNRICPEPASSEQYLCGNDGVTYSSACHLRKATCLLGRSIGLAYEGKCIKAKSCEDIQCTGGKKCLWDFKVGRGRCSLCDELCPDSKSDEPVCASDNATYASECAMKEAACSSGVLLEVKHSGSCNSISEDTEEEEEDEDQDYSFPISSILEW
Sequence of Fibroblast growth factor 2 (Homo sapiens) (P09038 whole entry, looked up): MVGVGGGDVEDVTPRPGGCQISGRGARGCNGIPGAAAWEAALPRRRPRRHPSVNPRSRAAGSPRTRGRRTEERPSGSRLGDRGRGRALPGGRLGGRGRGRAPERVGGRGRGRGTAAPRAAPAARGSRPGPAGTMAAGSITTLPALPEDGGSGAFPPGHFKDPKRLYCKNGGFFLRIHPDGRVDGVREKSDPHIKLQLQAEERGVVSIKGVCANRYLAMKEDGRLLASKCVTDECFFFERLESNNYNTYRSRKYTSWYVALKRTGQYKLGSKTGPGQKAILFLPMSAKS
Sequence of Streptavidin (Streptomyces avidinii) (P22629 whole entry, looked up): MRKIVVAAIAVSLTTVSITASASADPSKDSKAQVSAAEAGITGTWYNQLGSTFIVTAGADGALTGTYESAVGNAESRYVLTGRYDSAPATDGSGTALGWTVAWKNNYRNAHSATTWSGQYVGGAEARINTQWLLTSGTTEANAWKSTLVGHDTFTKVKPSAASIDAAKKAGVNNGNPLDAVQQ
Sequence of Focal adhesion kinase 1 (Homo sapiens) (Q05397 whole entry, looked up): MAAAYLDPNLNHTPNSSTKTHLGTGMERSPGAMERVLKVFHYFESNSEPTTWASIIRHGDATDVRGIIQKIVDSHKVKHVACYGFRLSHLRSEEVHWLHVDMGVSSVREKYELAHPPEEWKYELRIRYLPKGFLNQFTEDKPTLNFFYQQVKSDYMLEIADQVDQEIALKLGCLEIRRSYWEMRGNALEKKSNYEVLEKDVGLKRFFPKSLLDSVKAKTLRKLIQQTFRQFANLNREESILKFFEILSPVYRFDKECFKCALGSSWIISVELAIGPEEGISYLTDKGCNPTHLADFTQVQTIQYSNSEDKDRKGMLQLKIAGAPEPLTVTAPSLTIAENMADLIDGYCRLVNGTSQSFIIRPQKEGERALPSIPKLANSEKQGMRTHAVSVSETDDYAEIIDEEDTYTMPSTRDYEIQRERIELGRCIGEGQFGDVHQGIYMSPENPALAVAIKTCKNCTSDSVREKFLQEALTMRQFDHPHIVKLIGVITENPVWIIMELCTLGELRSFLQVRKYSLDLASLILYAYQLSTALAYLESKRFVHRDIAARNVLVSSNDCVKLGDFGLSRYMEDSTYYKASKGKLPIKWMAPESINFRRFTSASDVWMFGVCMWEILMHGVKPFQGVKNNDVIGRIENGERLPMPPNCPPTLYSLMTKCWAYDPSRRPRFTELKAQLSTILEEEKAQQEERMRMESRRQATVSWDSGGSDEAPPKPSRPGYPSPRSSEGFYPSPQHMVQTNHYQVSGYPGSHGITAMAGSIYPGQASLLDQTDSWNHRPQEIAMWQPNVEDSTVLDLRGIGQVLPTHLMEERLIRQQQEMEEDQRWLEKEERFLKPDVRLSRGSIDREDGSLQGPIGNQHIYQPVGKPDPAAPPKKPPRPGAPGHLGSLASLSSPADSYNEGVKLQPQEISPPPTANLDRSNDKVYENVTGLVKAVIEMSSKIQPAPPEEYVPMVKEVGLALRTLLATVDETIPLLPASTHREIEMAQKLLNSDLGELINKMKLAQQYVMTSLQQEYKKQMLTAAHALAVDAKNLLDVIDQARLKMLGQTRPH

On to `O=C1C[C@@](C(=O)NCC(F)(F)F)(c2ccc([N+](=O)[O-])cc2)[C@@H](c2ccc(CO)cc2)N1C1CCCCC1`, for which the composite z-score in [1] worked out at 2.22; in assay [2], 1.22; in assay [3] it was 0.847; in assay [4] it was 0.956; in assay [5] it was 1.47; in assay [6], 1.28. In addition, the composite z-score was found to be 0.761 in the assay with Lefty1; 0.861 in assay [8]; 0.247 in assay [10]; 0.579 in assay [15]; 0.101 in assay [16]; 1.36 with Torsin-1A (Homo sapiens) [17]. In addition, the composite z-score was determined as 1.57 with Torsin-1A (Homo sapiens) [18] and 1.22 in assay [19]. In addition, the z-score in assay [7] was 0.0267; in [9], 0.414 (inactive); in assay [11], -1.97 (inactive); in assay [12] it was 0.0325 (inactive); in assay [13], 0.854 (inactive); in assay [14], -0.369 (inactive).
Regarding `C[C@H]1ON(c2ccc(C(=O)OC(C)(C)C)cc2)[C@@H](c2ccc(O)cc2)[C@@H]1C(=O)N1C(=O)OC[C@@H]1c1ccccc1`, the composite z-score in assay [1] came to 0.82; in [2], 1.13; in assay [3], 0.429; in [4], 0.935; in assay [5], 1.22; in assay [6], 1.4. The composite z-score was 0.724 in the assay with Lefty1; 0.38 in assay [8]; 0.382 in assay [10]; 0.179 in assay [15]; -0.114 in assay [16]; -0.0484 with Torsin-1A (Homo sapiens) [17]. Also, the composite z-score in the assay with Torsin-1A (Homo sapiens) [18] is 0.39; in assay [19] it was 1.97. Further, the z-score in [7] is -0.802; in assay [9], -0.587 (inactive); in assay [11] it was -2.3 (inactive); in [12], -0.0446 (inactive); in [13], 0.846 (inactive); in assay [14], 0.0621 (inactive).
`COCC(=C=CC[C@H](O)c1ccc(OCCO)cc1)C[C@H](O)COCc1ccccc1`: the composite z-score stood at 1.35 in [1]; 0.887 in assay [2]; 0.453 in [3]; 0.31 in [4]; 1.21 in assay [5]; 0.372 in [6]. The composite z-score was 0.722 in the assay with Lefty1; 0.624 in assay [8]; 0.122 in assay [10]; 0.249 in [15]; -0.0736 in assay [16]; 0.908 with Torsin-1A (Homo sapiens) [17]. Moreover, the composite z-score with Torsin-1A (Homo sapiens) [18] stood at 0.719; in assay [19], 1.55. Moreover, the z-score in assay [7] is 0.743; in [9], -0.627 (inactive); in [11], -1.66 (inactive); in [12], -0.54 (inactive); in assay [13], 0.611 (inactive); in assay [14] it was -0.724 (inactive).
Consider `COCCOC(=O)N1C(=O)[C@@]2(c3cc(C#Cc4ccc(OC)cc4)ccc31)[C@H](C(=O)NC[C@H](O)c1ccccc1)[C@H]1C(=O)O[C@H](c3ccccc3)[C@H](c3ccccc3)N1[C@@H]2c1ccc(O)cc1`, for which the composite z-score turned out to be 0.933 in assay [1]; 1.16 in assay [2]; 0.33 in assay [3]; 0.912 in [4]; 1.16 in assay [5]; 1.01 in assay [6]. For the same compound, the composite z-score in the assay on Lefty1 was determined as 1.19; in assay [8], 0.666; in assay [10], 0.317; in assay [15], 0.582; in assay [16], 0.0228; with Torsin-1A (Homo sapiens) [17], 0.772. Also, the composite z-score with Torsin-1A (Homo sapiens) [18] was 0.527; in assay [19] it was 1.73. Besides, the z-score in [7] is -1.47; in assay [9] it was 0.273 (inactive); in assay [11] it was -2.05 (inactive); in assay [12], -0.392 (inactive); in assay [13], -1.01 (inactive); in assay [14], -1.19 (inactive).
Take `O=C1O[C@@H](c2ccccc2)[C@@H](c2ccccc2)N2[C@@H](c3ccc(O)cc3)[C@]3(C(=O)Nc4ccc(C#CCCO)cc43)[C@@H](C(=O)NC[C@H](O)c3ccccc3)[C@H]12`: the composite z-score in assay [1] is 0.206; in assay [2] it was -0.386; in [3], -0.141; in [4] it was -1.38; in [5], -0.162; in assay [6], -1.11. Also, the composite z-score was 0.0328 in the assay on Lefty1; 1.12 in assay [8]; -0.738 in assay [10]; -0.791 in [15]; -0.128 in assay [16]; -0.664 in the assay with Torsin-1A (Homo sapiens) [17]. Further, the composite z-score in the assay with Torsin-1A (Homo sapiens) [18] came out at 0.229; in assay [19] it was 0.304. The z-score in [7] was -1.57; in assay [9] it was 0.411 (inactive); in assay [11] it was 0.058 (inactive); in assay [12] it was 0.142 (inactive); in assay [13] it was -1.15 (inactive); in assay [14] it was -0.869 (inactive).
